Bioassay records deposited in PubChem by National Center for Advancing Translational Sciences (NCATS).
A selection: hits, their analogues and other compounds. The true share with any hit is near 12%.
G9a inh – inhibitors of human histone lysine methyltransferase G9a; Q96KQ7; Potency, µM (titrated, usually from 102 µM), without a hit: at the top dose activity, negative = inhibition, actives largely listed as inhibitors; G9a H3K9 monomethylation, AlphaScreen, 2 h; 350,000 compounds, 8.8% hits; AID 504332; also: % is scaled to controls: 0 for no effect and ±100 for the full control effect; nearly all actives have a fitted effect of over 75% in size
Target sequence (Q96KQ7 913-1193 limits assumed): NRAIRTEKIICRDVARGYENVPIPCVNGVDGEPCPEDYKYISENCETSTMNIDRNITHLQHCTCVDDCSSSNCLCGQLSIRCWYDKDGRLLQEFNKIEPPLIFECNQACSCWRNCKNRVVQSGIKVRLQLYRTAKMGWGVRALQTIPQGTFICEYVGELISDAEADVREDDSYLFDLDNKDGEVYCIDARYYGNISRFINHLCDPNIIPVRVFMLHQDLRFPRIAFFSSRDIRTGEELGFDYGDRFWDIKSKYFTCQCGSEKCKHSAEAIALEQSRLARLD
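Methyltransferase reactions run at room temperature for 2 h (20 nM enzyme, 500 nM biotin-H3K9 peptide, 20 uM SAM) after a 15 min compound preincubation; product detected by AlphaScreen beads and anti-H3K9me1 antibody.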
JMJD2A Tudor – inhibitors of human JMJD2A Tudor domain; O75164; AlphaScreen JMJD2A-Tudor / H3K4me3 peptide binding; Potency, µM (doses to about 114 µM), for inactives: at the top dose activity change, negative = inhibition, actives largely listed as inhibitors; 390,000 compounds, 4.4% hits; also: % is scaled to controls: 0 for no effect and ±100 for the full control effect; nearly all actives have a fitted effect of over 50% in size
BAZ2B inh – BAZ2B (human) inhibition | Q9UIF8 | AlphaScreen BAZ2B-H3K14Ac peptide displacement | Potency, µM (titrated, usually from 114 µM), for the others: at the top dose activity change, negative = inhibition, most hits filed as inhibitors | 360,000 compounds, 4.4% hits; also: % is scaled to controls: 0 for no effect and ±100 for the full control effect; nearly all actives have a fitted effect of over 60% in size
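BAZ2B 50 nM plus b-H3(5-23)K14Ac 50 nM, PBS pH 7.4/0.01% Tween-20, 30 min RT; compound added (max 110 uM), 30 min RT; streptavidin donor/Ni-chelate acceptor beads 10 ug/mL final, 20 min dark; AlphaScreen read.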
Sfp inh – blocks B. subtilis Sfp PPTase activity; Q9F4F7; Biochemical Sfp PPTase activity, qHTS; Potency, µM, for the others: largest response in the series, negative = inhibition, usual class: inhibitors; 310,000 compounds, 3.5% hits;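 also: the enzyme is Sfp with the accession as filed and its product quenches rhodamine fluorescence; 0% = enzyme reaction without inhibitor and -100% = no enzyme wells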
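Reaction rates are the 30-min fluorescence difference (ex 525, em 598 nm) in wells containing 15 nM Sfp, 5 uM rhodamine-CoA and 12.5 uM BHQ-2-YbbR at pH 7.6 with 10 mM MgCl2.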
L3MBTL1 inh – L3MBTL1 (human) inhibition | Potency, µM (series often up to 57.1 µM), for inactives: top-dose activity, negative = inhibition, actives largely listed as inhibitors | AlphaScreen L3MBTL1–H3K9me1 peptide binding | Q9Y468 | 230,000 compounds, 0.66% hits | AID 485360; also: % is scaled to controls: 0 for no effect and ±100 for the full control effect; nearly all actives have a fitted effect of over 60% in size
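AlphaScreen assay: L3MBTL1 (50 nM final) was preincubated 30 min at room temperature with biotinylated H3(1-15)K9me1 peptide (75 nM final), then 30 min with library compounds; streptavidin donor and nickel chelate acceptor beads (10 ug/mL final) added, 30 min dark.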
HP1b chromo inh – blocks HP1-beta chromodomain binding to methylated histone tails; AlphaScreen HP1-beta / biotin-H3K9me3 peptide binding; Potency, µM (doses to about 114 µM), without a hit: top-dose activity change, negative = inhibition, most hits filed as inhibitors; 390,000 compounds, 0.56% hits; AID 540317; also: nearly all actives have a fitted effect of over 70% in size
Target sequence (P83916 whole entry, looked up): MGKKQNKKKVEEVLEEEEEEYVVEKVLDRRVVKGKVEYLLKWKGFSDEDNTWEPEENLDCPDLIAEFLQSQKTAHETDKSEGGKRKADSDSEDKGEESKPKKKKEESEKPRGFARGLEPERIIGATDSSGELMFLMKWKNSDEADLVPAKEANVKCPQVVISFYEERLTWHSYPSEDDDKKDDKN
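AlphaScreen: HP1-beta (50 nM) preformed 30 min with biotin-H3(1-18)K9me3 peptide (50 nM) in PBS pH 7.4, 0.01% Tween-20. Compound added for 30 min at RT, then streptavidin donor/nickel chelate acceptor beads (10 ug/mL) for 30 min.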
An asterisk follows results filed as active; ? = inconclusive; / = no result given; [ ] = another dose, or the depositor's remark. Calls follow the shape of the dose curve; as a rule, active = well fitted curve in the direction sought with a large enough effect; inconclusive = small, poorly fitted or top-dose-only effect, or another doubt; inactive = no such curve, though single readings can be large; an effect the other way counts as inactive or inconclusive. Potency is read from the fitted curve at half-maximal effect.

SMILES | G9a inh | JMJD2A Tudor | BAZ2B inh | Sfp inh | L3MBTL1 inh | HP1b chromo inh
CC1=NN(c2nc3ccccc3[nH]2)C(=O)/C1=C/N(C)C | 34.3%[59 µM] | 56.2µM* | 22.4µM* | 17.9% | / | 48.4%
CCOC(=O)c1cnc(SCC(=O)N2CCC(C(N)=O)CC2)nc1N | 50.1µM* | 3.3% | -28.1% | -22.8% | 5.8% | 48.6%
CCC(=O)Nc1ccc(O)cc1 | -6.1%[12.7 µM] | / | / | 7.0% | / | /
Cc1ccccc1OCC(O)Cn1c2ccccc2c2ccccc21 (stereo not given) | 61.9% | 8.8% | 6.3% | 2.3% | 8.1% | 55.6%
O=C(Nc1ccnn1C1CCN(Cc2ccccc2OC(F)F)CC1)c1cccnc1 | 1.8% | -15.9% | -2.6% | 12.0% | / | 30.7%
CCOC(=O)C(C)Sc1nc2c(c(=O)[nH]c(=O)n2C)n1Cc1ccc(Cl)cc1 (stereo not given) | 11.2µM* | -16.9% | -1.7% | ? | 4.9% | -24.1%
CC(=O)N1CCC2(CC1)C/C(=N\NC(=S)Nc1ccccc1C)c1cc(O)ccc1O2 | 31.6µM* | ? | -31.0% | 0.9% | / | ?
CCNC(=S)NNC(=O)c1ccccn1 | -10.6% | 25.1µM* | 3.16µM* | -9.3% | 3.55µM* | 36.6%
C=CCn1c(SCC(=O)c2cccs2)nc2sc(C)cc2c1=O | 8.2%[12.7 µM] | -11.1% | -5.1% | 5.9% | / | 68.9%
CC1COCC(C)N1C1=C(Cl)C(=O)c2ccccc2C1=O (stereo not given) | / | 3.16µM* | / | / | / | 12.6µM*
Cc1ccc(NC(=O)CSCC(=O)N2CCCc3ccccc32)cc1 | 44.7µM* | -1.7% | 8.8% | / | 0.9% | 32.5%
O=C(O)c1n[nH]c2ccccc12 | ? | 28.2µM* | -27.1% | -2.9% | 0.8% | -2.3%
Nc1ccc(NC(=O)c2cccs2)c(Cl)c1 | -21.4% | -7.1% | -7.7% | 12.5% | -2.8% | 12.9%
COc1ccc(C(=O)N/C(=C/c2ccco2)C(=O)NCc2ccco2)cc1 | ? | -22.5% | -13.3% | 1.5% | / | 21.9%
CCOC(=O)CCn1cc(F)c(=O)[nH]c1=O | 7.6% | 0.0% | -13.2% | 14.7% | 0.2% | -6.1%
CCN(CCNC(=O)C1CCN(Cc2nc(-c3cccc(Cl)c3)oc2C)CC1)c1ccccc1 | ? | 39.8µM* | 39.8µM* | ? | -40.0% | ?
COc1ccc(CCNC(=O)CS(=O)(=O)c2cn(CC(=O)N3CCOCC3)c3ccccc23)cc1OC | 50.1µM* | -19.3% | / | -10.3% | / | 26.1%
CCOC(=O)c1cnn(-c2cc(Oc3ccccc3C)ncn2)c1N | 11.2%[12.7 µM] | -4.3% | 10.4% | 50.1µM* | / | 26.3%
CC(=O)c1c(N2CCN(C)CC2)[nH]c(-c2ccccc2)nc1=S | 13.9%[0.0925 µM] | 79.4µM* | ? | -17.6% | -3.6% | -3.6%
Cc1ccc2[nH]c(=O)c(C(c3nnnn3CC3CCCO3)N3CCc4ccccc4C3)cc2c1 (stereo not given) | 2µM* | -28.4% | ? | 22.4µM* | / | 37.0%
CN(C)CCCN(C(=O)c1ccc([N+](=O)[O-])s1)c1nc2cc3c(cc2s1)OCCO3 | 44.7µM* | ? | ? | 2.3% | / | -21.7%
CCC(=O)OC1(C)C(=O)C=C2C=C(c3ccsc3)OC=C2C1=O (stereo not given) | ? | 28.2µM* | 50.1µM* | ? | / | ?
COc1ccccc1CNc1nc2nc(C)c(Cl)c(=O)n2[nH]1 | 12.6µM* | -13.8% | 14.2% | 12.6% | -3.1% | 32.3%
Oc1cc2c(cc1C(c1ccc(Cl)c(Cl)c1)N1CCCC1)OCO2 (stereo not given) | 1.41µM* | 10µM* | 35.5µM* | ? | -17.1% | 20µM*
Cc1cccc(OCCC(=O)NNC(=O)c2ccoc2C)c1 | 6.8%[12.7 µM] | -2.7% | 13.0% | / | -0.2% | 24.5%
SMILES | G9a inh | JMJD2A Tudor | BAZ2B inh | Sfp inh | L3MBTL1 inh | HP1b chromo inh
COc1ccc(C)cc1NC(=O)c1c2c(nc3ccccc13)C(=O)N(C1CCCCC1)C2 | -1.9%[59 µM] | -34.0% | ? | / | / | 2.6%
O=c1c2c(c(-c3ccccc3)nn1Cc1ccccc1)CCCC2 | 13.4% | 6.7% | 10.9% | -9.5% | / | 43.7%
CN(C)CCOC(=O)C12CC3CC(C1)CC(C(=O)OCCN(C)C)(C3)C2 | 56.2µM* | 2.8% | 0.7% | 20.8% | -25.3% | 22.8%
O=[N+]([O-])c1cc(S(=O)(=O)C(F)(F)F)ccc1Sc1nc2ccccc2s1 | -6.5%[0.501 µM] | 35.5µM* | 7.94µM* | -8.8% | -4.0% | ?
COc1ccc(NC(=O)N2CCCc3ccccc32)cc1 | ? | -5.3% | 10.5% | 13.9% | 9.2% | 32.3%
Cc1c(C(=O)NN2CCCCC2)nn(-c2ccc(Cl)cc2Cl)c1-c1ccc(Cl)cc1 | ? | / | / | -12.2% | / | /
COC(=O)C1=C(C)OC(N)=C(C#N)C1c1ccc(OC)c(OC)c1OC (stereo not given) | -0.9%[12.7 µM] | 5.2%[57.1 µM] | 6.2% | 23.3% | 7.7% | 25.1%
CN1CCSc2ccc(C(=O)NCc3ccccc3)cc21 | 39.8µM* | -19.7% | ? | -9.9% | -5.7% | 20.2%
CCN(CC)CC(C)CNC(=O)c1cc(-c2ccc(Br)s2)nc2ccccc12 (stereo not given) | ? | -0.7% | -1.7% | / | / | 32.7%
O=c1[nH]c(=O)n([C@@H]2C[C@H](O)[C@H](CO)O2)cc1C(F)(F)F | 18.8%[21.5 µM] | / | / | 33.5% | / | /
CCN(CC)c1ccc(C2C(C(=O)OCCOC(C)C)=C(C)NC3=C2C(=O)CCC3)cc1 (stereo not given) | 10µM* | ? | 50.1µM* | -1.3% | -14.6% | -7.3%
Cc1cc([N+](=O)[O-])cc2c1-c1ncccc1C2=Nc1ccccc1 | ? | -35.1% | -38.5% | 2.6% | -2.1% | -3.8%
CCCCn1c(N)c(N(CCC(C)C)C(=O)c2ccc(N3CCCC3=O)cc2)c(=O)[nH]c1=O | 35.5µM* | 3.4% | 6.6% | / | 0.7% | 26.4%
COc1ccccc1Nc1nc(-c2sc(NC(=O)c3ccccc3)nc2C)cs1 | ? | ? | -38.2% | 1.3% | -0.4% | -2.1%
CC(=O)c1cccc(Nc2nc(-c3cccc(C)c3)nc3ccccc23)c1 | 7.08µM* | -26.3% | -7.0% | / | / | -0.2%
CC1CN(c2cc(=O)n(-c3ccccc3)c(=O)[nH]2)CC(C)O1 (stereo not given) | 39.8µM* | 0.7% | 10.2% | 6.0% | 1.9% | 10.4%
Cc1nc2c(C(=O)N3CCOCC3)cnn2c(C)c1Cc1cccc(Cl)c1 | 50.1µM* | / | -22.3% | 9.9% | -4.3% | /
CCc1cccc(C)c1NC(=O)Cn1cc2c(n1)CCCCC2 | -3.8%[59 µM] | -8.1% | 1.0% | / | / | 33.2%
CNC(=O)c1c(NC(=O)c2ccco2)sc2c1CCCC2 | / | 4.8% | -5.7% | -8.5% | / | 41.7%
